Most compounds without a hit are left out; they make up all but 9.3% or so of the library.
NPC1 promoter act: activates the NPC1 promoter. Huh7 NPC1 promoter luciferase reporter, 24 h. Potency, µM (titrated, usually from 9.22 µM), for the others: at the top dose activation, hits mostly activators. hit rate 2.4% among 320,000. AID 485313; also: % of control where 0% means no effect; nearly all actives have a fitted effect of over 60% in size
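In 1536-well qHTS, Huh7 cells harboring an NPC1 promoter–luciferase construct received compound for 24 h; activation was quantified by luminescence following luciferase reagent addition.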
ELG1 repair inh: blocks ELG1-dependent DNA repair in HEK293T cells; HEK293T ELG1-luciferase reporter, luminescence, 16 h; DNA damage induced by 5-fluorouridine; AID 504467; hit rate 2.3% among 330,000; Potency, µM (doses to about 46.1 µM), without a hit: at the top dose activity change, negative = inhibition, actives largely listed as inhibitors; also: % is scaled to controls: 0 for no effect and ±100 for the full control effect; nearly all actives have a fitted effect of over 55% in size
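In this reporter screen, reduction of luminescence relative to DMSO vehicle indicated activity. Compounds and 5-fluorouridine were added together to 2,000 cells per well, incubated for 16 hr at 37 °C, then developed with ONE-Glo.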
Rab9 promoter act: Rab9 promoter activation; Potency, µM (highest dose often 9.22 µM), for inactives: at the top dose activation, negative = inhibition, hits mostly activators; hit rate 2.8% among 320,000; Huh7 Rab9 promoter-luciferase reporter, luminescence, 24 h; AID 485297; also: % of control where 0% means no effect; nearly all actives have a fitted effect of over 60% in size
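Quantitative HTS format; Huh7 Rab9-luciferase reporter cells (1500/well) receive compound 2 h post-plating, incubate 24 h at 37 °C, then get luciferase reagent for 10 min before luminescence reading.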
ELG1 genotox: inducers of genotoxicity in HEK293T ELG1-luciferase cells; HEK293T ELG1-luciferase reporter, luminescence, 16 h; Potency, µM (doses to about 46 µM), for inactives: top-dose activity change, positive = activation, actives largely listed as activators; hit rate 1.3% among 330,000; also: % of control where 0% means no effect; nearly all actives have a fitted effect of over 60% in size
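Genotoxicity was scored as increased ELG1-luciferase reporter signal, measured by ONE-Glo luminescence (30 min, room temperature). Compound or vehicle exposure of the HEK293T reporter cells lasted 16 hr at 37°C.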
SMN2 splice up: increases expression of the SMN2 splice variant | AID 1458 | HEK293 SMN2-luciferase splicing reporter, luminescence, 30-36 h | hit rate 2.8% among 210,000 | Potency, µM (highest dose often 46.1 µM), inactives show top-dose activity change, positive = activation, most hits filed as activators; also: % of control where 0% means no effect; nearly all actives have a fitted effect of over 55% in size
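qHTS luciferase splicing reporter: luminescence rises when SMN2 exon 7 is included in transfected HEK293 cells. Compound exposure lasted 30-36 h at 37C, with 4.5 mM final sodium butyrate as control, followed by a ONE-Glo read.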
FLuc modulator: counter-screen for miR-21 project: firefly luciferase inhibitors or activators | P08659 | purified FLuc, Km substrates, luminescence inhibition | Potency, µM (titrated, usually from 57.5 µM), for inactives: top-dose activity change, negative = inhibition, usual class: inhibitors | hit rate 6.9% among 360,000;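 also: plate controls were vehicle for no effect and reference inhibitor for full effect; nearly all actives have a fitted effect of over 55% in size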
Target sequence (P08659 whole entry, looked up): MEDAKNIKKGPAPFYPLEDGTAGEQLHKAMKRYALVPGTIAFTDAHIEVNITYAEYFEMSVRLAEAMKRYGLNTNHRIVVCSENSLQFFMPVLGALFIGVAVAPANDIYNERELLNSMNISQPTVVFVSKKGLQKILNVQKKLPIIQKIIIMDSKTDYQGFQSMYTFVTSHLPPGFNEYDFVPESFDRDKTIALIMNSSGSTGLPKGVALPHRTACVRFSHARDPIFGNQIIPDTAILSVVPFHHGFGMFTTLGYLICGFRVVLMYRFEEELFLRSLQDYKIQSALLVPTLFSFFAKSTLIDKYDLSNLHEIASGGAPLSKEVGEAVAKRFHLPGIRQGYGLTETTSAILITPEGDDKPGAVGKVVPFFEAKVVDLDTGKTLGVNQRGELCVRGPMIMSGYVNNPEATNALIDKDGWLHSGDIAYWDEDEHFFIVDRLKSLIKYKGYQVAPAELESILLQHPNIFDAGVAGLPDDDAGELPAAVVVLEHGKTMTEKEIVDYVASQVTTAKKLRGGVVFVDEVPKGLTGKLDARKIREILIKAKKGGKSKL
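Purified P. pyralis luciferase, 10 nM final, with Km-level 10 uM D-luciferin and 10 uM ATP in 50 mM Tris acetate pH 7.5, 10 mM Mg acetate, 0.01% Tween-20, 0.05% BSA; 6-point qHTS titration about 60 µM downward; luminescence read.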
Active calls of the source: *; ? = inconclusive; . = not tested or not shown; [ ] = another dose, or the depositor's remark. Calls follow the shape of the dose curve; as a rule, active = well fitted curve in the direction sought with a large enough effect; inconclusive = small, poorly fitted or top-dose-only effect, or another doubt; inactive = no such curve, though single readings can be large; an effect the other way counts as inactive or inconclusive. Potency is read from the fitted curve at half-maximal effect.

SMILES	NPC1 promoter act	ELG1 repair inh	Rab9 promoter act	ELG1 genotox	SMN2 splice up	FLuc modulator
CC1=NN(c2ccccc2)C(=O)/C1=C/c1cc(C)n(C2CC2)c1C	11%	-5%	14%	8%	7%	2.4µM*
O=Cc1ccc(OCc2cccc(C(F)(F)F)c2)cc1O	1%	8%	6%	0%	24%	?
COc1ccc(-c2csc(N)n2)cc1	?	?	?	?	14µM*	15µM*
O=C(NC1CCCCC1)N1CCN(c2ccccc2Cl)CC1	-2%	11%	6%	3%	.	-1%
CCOC(=O)c1[nH]c2ccc(OC)cc2c1NC(=O)CCN1CCc2ccccc2C1	2%	?	4%	-2%	-4%	1%
CCOC(=O)c1n[nH]c2ccccc12	-4%	13%	-3%	0%	-5%	2%
Cc1ccc(CNC(=O)c2ccc(Cn3c(SCc4ccccc4F)nc4cccnc43)cc2)cc1	.	.	.	.	.	6.7µM*
Cc1nn(C)c(C)c1C1Nc2ccccc2C(=O)N1O (stereo unspecified)	0%	6%	-2%	-1%	19%	3%
CN(C)c1ccc(CNC(=O)CN2C(=O)CCn3nc(-c4cn(C)c5ccccc45)cc32)cc1	.	.	.	.	.	-2%
Cc1ccc(C(=O)Nc2cc(C)c(OCC(=O)N3CCOCC3)c(C)c2)cc1	?	?	2.8µM*	?	11µM*	0.67µM*
COc1ccc(Cl)cc1S(=O)(=O)Nc1cccc(-c2ccc(N3CCOCC3)nn2)c1	.	.	.	.	.	19µM*
Nc1ccc2oc(-c3cccc4ccccc34)nc2c1	-2%	?	8%	8%	10%	13µM*
CC(=O)CSc1ncnc2nc[nH]c12	-5%	-7%	0%	-3%	-19%	1%
COc1ccc(C)cc1NC(=O)Nc1ccccc1OCc1cc(=O)n2ccccc2n1	.	.	.	.	.	-7%
CCOC(=O)CNC(=O)CSc1ncnc2c1cnn2-c1ccc(Cl)cc1	1%	-4%	-2%	12%	16%	-2%
COc1cccc(OCc2cc(C(=O)N(Cc3nccn3C)C(C)C)no2)c1	14%	0%	0%	0%	.	0%
CC(=O)N[C@H]1[C@@H](O[C@@H](C)C(=O)O)[C@H](O)[C@H](CO)O[C@@H]1O	.	.	.	.	-1%[20.6 µM]	.
CSC1=NC(=O)/C(=C\c2cccc3ccccc23)S1	-16%	0%	-6%	6%	1%	7.6µM*
O=C(Nc1nc(-c2ccncc2)cs1)c1ccco1	15%	?	22%	10%	-20%	?
CCCCCNC(=O)C1CCC(Cn2c(=O)c3sccc3n(CC)c2=O)CC1 (stereo unspecified)	.	.	.	.	.	-2%
O=C(CSc1nnc(NC(=O)c2ccc(F)cc2F)s1)NC1CCCC1	?	?	?	?	.	4.3µM*
COc1cc(CN2CCNC(=O)C2CC(=O)NCc2csc(C(C)C)n2)cc(OC)c1 (stereo unspecified)	-5%	-5%	-8%	1%	.	0%
O=c1[nH]c(=O)c2cc([N+](=O)[O-])cc([N+](=O)[O-])c2[nH]1	-5%	?	-21%	-3%	-4%	?
Cc1ccc(-c2nnn(C/C(N)=N/O)n2)cc1	-35%	?	-37%	?	.	-14%
COc1ccc(-c2nc3cc(NC(=O)COc4ccccc4C)ccc3o2)cc1	.	.	.	.	.	-13%
SMILES	NPC1 promoter act	ELG1 repair inh	Rab9 promoter act	ELG1 genotox	SMN2 splice up	FLuc modulator
COc1ccc(C2=NN(C(=O)CSc3nnc(C)n3C)C(c3ccco3)C2)cc1 (stereo unspecified)	-18%	0%	1%	4%	2%	-13%
COc1ccc(NC(=O)Nc2cccc3c2O[C@H](CN(C)C(=O)Nc2ccc(OC)cc2)[C@@H](C)CN([C@H](C)CO)C3=O)cc1	.	9.2µM*	.	-3%	.	.
COc1ccc(NC(=O)/C(Cl)=C(/Cl)S(=O)(=O)Cc2ccccc2)cn1	-34%	18µM*	-43%	-2%	-98%	4%
CCN(CC)S(=O)(=O)c1cc(NC(=O)CCCOc2ccc(C(C)=O)cc2)ccc1C	-8%	16µM*	-16%	2%	-68%	-1%
O=Cc1ccc(OCc2ccc3ccccc3c2)cc1	15%	?	?	?	.	5.4µM*
COc1cccc2cc(C(=O)NCc3ccccc3)c(=N)oc12	-4%	?	3%	14%	.	11µM*
COc1ccc(OC)c2[nH]c(=O)c(CCNC(=O)c3cccs3)cc12	-3%	-13%	-10%	-9%	15%	-2%
COc1ccc(N(CC(=O)Nc2cccc(N(C)S(C)(=O)=O)c2)S(=O)(=O)c2ccccc2)cc1Cl	-2%	8.2µM*	0%	-11%	.	-5%
Cc1cc(C)cc(NC(=O)CCCN2C(=O)C(c3ccccc3)Oc3cccnc32)c1 (stereo unspecified)	-1%	-15%	3%	2%[9.26 µM]	.	0%
CCCCCc1ccc(-c2ccc(C(=O)Oc3ccc(C(=O)OC)cc3)cc2)nc1	.	.	.	.	-46%	12µM*
C=CCNc1nc(N)c(C(=C(C#N)C#N)c2ccc(Br)cc2)s1	-10%	18µM*	-2%	-10%	-15%	3%
Cc1ccc(-c2nc3cccnc3s2)cc1NC(=O)C(C)C	.	.	.	.	.	11µM*
O=C(CCC(=O)Nc1ccc(Br)cc1)N/N=C/c1cc([N+](=O)[O-])ccc1O	-2%	9.2µM*	2%	5%	-8%	?
CN(CC(=O)Nc1sc2c(c1C#N)CCCCC2)Cc1nc2ccccc2c(=O)[nH]1	-7%	23µM*	-6%	-10%	-43%	-17%
CC(=O)c1cccc(S(=O)(=O)NCC(c2ccco2)N2CCCCC2)c1 (stereo unspecified)	-2%	0.58µM*	-1%	-6%	-27%	-1%
C=CCOC(=O)C(C#N)c1nc2ccccc2nc1N1CCN(c2ccccc2OCC)CC1 (stereo unspecified)	-2%	15µM*	1%	-5%	12%	3%
c1ccc(-c2nc(-c3ccco3)cs2)nc1	26%	?	3.5µM*	?	1%	15µM*
COc1ccccc1C(=O)Nc1ccc(NC(=O)C2CCCCC2)nc1	-3%	1%	7%	0%	.	?
CC(=O)c1ccccc1NC(=O)COC(=O)/C(=C/c1ccccc1)n1nnnc1C	-3%	?	3%	-7%	.	0%
CS(=O)(=O)c1ccc2nc(NC(=O)c3cccc([N+](=O)[O-])c3)sc2c1	1.6µM*	?	1.3µM*	?	.	1.7µM*
